Sampled rows, rich in hits. Any-hit rate of the full collection: about 4%.
DENV2 CPE rescue – protects cells from dengue virus 2 cytopathic effect | CPE inhibition, % at 9.99 µM | DENV2-infected cells, cytopathic effect rescue, plate reader | AID 651640 | hit rate 1.7% among 350,000; in the data active = CPE inhibition above about 20%, passing the limit was not always enough; inconclusive = no clear call, values can overlap the other calls; tested in BHK-21 cells;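 note: 0% = median of neutral control wells and 100% = median of positive control wells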
FGF22 binding – shifts melting point of recombinant human FGF22. AID 651658. Q9HCT0. recombinant FGF22 thermal shift, SYPRO orange fluorescence; percent of sucrose octasulfate shift, DMSO zero. activity (Tm shift, normalised), % at 9.99 µM. hit rate 1.5% among 340,000;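 active = mean Tm shift, scaled 0 neutral to 100 positive control, at about 1.3% or above, every replicate too, limit read from the data; inconclusive = no clear call, values can overlap the other calls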
Target sequence (Q9HCT0 whole entry, looked up): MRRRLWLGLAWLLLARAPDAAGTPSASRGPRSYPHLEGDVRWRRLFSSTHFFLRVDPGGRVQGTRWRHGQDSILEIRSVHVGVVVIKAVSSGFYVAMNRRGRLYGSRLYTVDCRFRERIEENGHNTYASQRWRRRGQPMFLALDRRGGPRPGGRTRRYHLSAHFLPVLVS
RAD52 inh – blocks human RAD52 DNA annealing | P43351 | recombinant RAD52 DNA annealing, FRET fluorescence | inhibition, % at 18.7 µM | hit rate 0.46% among 360,000;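 active = every replicate showing at least 50% inhibition; inconclusive = mean inhibition at least 50% but not in every replicate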
Target sequence (P43351 whole entry, looked up): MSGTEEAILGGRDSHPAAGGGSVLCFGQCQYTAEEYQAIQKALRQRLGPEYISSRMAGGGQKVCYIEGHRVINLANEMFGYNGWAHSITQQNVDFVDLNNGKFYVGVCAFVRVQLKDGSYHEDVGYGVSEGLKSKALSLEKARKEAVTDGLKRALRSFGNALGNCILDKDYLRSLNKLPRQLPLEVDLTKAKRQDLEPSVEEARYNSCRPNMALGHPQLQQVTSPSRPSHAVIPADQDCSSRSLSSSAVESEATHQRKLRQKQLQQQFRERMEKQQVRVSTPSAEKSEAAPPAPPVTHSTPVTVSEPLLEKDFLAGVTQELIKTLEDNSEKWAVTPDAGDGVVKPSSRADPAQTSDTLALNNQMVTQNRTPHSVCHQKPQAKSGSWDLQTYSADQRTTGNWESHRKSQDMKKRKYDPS
ERAP1 inh – ERAP1 (human) enzyme inhibition; recombinant ERAP1, Leu-AMC fluorescence, 60 min; inhibition, % at 10.7 µM; hit rate 0.15% among 340,000; AID 652197;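 active = mean replicate inhibition of at least 30%, or all replicates individually reaching that 30% level; inactive = mean below 30% and not every replicate reaching it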;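 note: 0% = neutral control wells and 100% = L-leucinethiol positive control wells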
AF4-AF9 inh – inhibitors of human MLL-AF4/AF9 interaction. inhibition, % at 10 µM. P42568. AID 651704. AlphaScreen, biotin-AF4 peptide binding to FLAG-AF9. hit rate 0.47% among 350,000;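 active = every replicate reaching a set inhibition limit, whatever the replicate mean, cut at about 25% in these data; inconclusive = mean inhibition reaches that limit but some replicates miss it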;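 note: 0% = plate neutral control median and 100% = total signal loss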
DNA binder FP – DNA binding artifact in RAD52 counter-screen | hit rate 8% among 1,000 | AC50, µM | Salmon sperm DNA/acridine orange FP displacement | shares compounds with RAD52 inh;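 active = fitted half-maximal concentration for signal loss at or below twice the highest dose tested, in every separate run, actives reach about 64 µM in these data; inconclusive = runs disagree, or flat partial signal loss, or poor fit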
* = called active by the depositor; i = inactive; ? = inconclusive; · = no result shown.

SMILES	DENV2 CPE rescue	FGF22 binding	RAD52 inh	ERAP1 inh	AF4-AF9 inh	DNA binder FP
CCC(=O)N1CC2(C1)CN(S(C)(=O)=O)[C@H](CO)c1[nH]c3cc(OC)ccc3c12	18	0	-6	4	1	·
O=C(O)C[C@@H]1C[C@H]2c3cc(NC(=O)NC4CCCC4)ccc3O[C@H]2[C@@H](CO)O1	9	0	-13	0	-3	·
N=c1c(C(=O)NCCN2CCOCC2)cc2c(=O)n3ccccc3nc2n1CCc1ccccc1	-1	0	57*	51*	-1	i
Cc1cccn2c(=O)c3cc(C(=O)NC4CCCC4)c(=N)n(CCCN4CCOCC4)c3nc12	1	0	68*	-15	-12	i
COc1cc2[nH]c(=O)c(C(=O)NCCCN3CCOCC3)c(O)c2cc1OC	2	0	67*	-11	-2	i
CN(C)CCCN(C(=O)CCOc1ccccc1)c1nc2ccc(F)cc2s1	?	0	89*	3	5	i
O=C(C1CC1)N1CC(=O)N2[C@@H](CO)[C@@H](c3ccc(C#Cc4cccc(F)c4)cc3)[C@@H]2C1	-2	·	-4	0	-1	·
CCN(CC)CCNc1nc(SC)nc2sc3c(c12)CCN(C)C3	3	0	56*	0	10	i
C[C@@H]1CN([C@H](C)CO)C(=O)c2cc(NC(=O)CCCN(C)C)ccc2O[C@@H]1CN(C)Cc1ccc(C(F)(F)F)cc1	-3	0	16	-6	5	·
COc1ccc(/C=N/Nc2nc(-c3cccc(S(=O)(=O)N4CCCC4)c3)cs2)c(OC)c1	-8	0	96*	1	10	i
NCCCC[C@H]1CNC(=S)N1CC1CCCCC1	3	0	85*	0	19	i
CNC[C@@H]1Oc2cc(C#CC3CCCC3)ccc2S(=O)(=O)N([C@@H](C)CO)C[C@H]1C	13	0	24	-6	-19	·
Cc1noc(C)c1S(=O)(=O)N(C)C[C@H]1OCCCC[C@@H](C)Oc2ccc(NC(=O)C3CCCCC3)cc2C(=O)N([C@@H](C)CO)C[C@@H]1C	-2	1	-36	-4	4	·
CCCc1cn(CC[C@H]2CC[C@@H](NC(=O)CCN3CCCCC3)[C@@H](CO)O2)nn1	-3	0	-3	4	-1	·
O=C(C[C@H]1C=C[C@@H](NC(=O)C2CCOCC2)[C@H](CO)O1)NCc1ccccc1Cl	-6	·	-6	·	·	·
CN1CCN(CCCNc2nc3ccccc3c3nc(-c4ccccc4)nn23)CC1	1	0	66*	-3	19	i
Cc1noc(C)c1NC(=O)N(C)C[C@H]1Oc2c(NC(=O)CCCCCC(=O)Nc3ccccc3N)cccc2C(=O)N([C@H](C)CO)C[C@@H]1C	2	0	-11	-1	0	·
C[C@@H]1CN([C@H](C)CO)C(=O)c2cccc(NC(=O)Nc3ccc(C(F)(F)F)cc3)c2O[C@H]1CN(C)CC1CCCCC1	15	0	-12	2	3	·
O=C(C1CCCC1)N1CC(=O)N2[C@H](CO)[C@@H](c3ccc(Br)cc3)[C@@H]2C1	-2	·	9	-1	-4	·
CN(C)CCNC(=O)c1cccc(-c2cnc3c(NC=O)cc(-c4ccccc4F)cn23)c1	-7	0	96*	5	13	i
COc1cc2nc(N(CCCN(C)C)C(=O)c3ccc(S(=O)(=O)N4CCc5ccccc54)cc3)sc2cc1OC	?	-1	70*	1	9	i
C[C@H]1CCCCO[C@@H](CN(C)Cc2ccncc2)[C@@H](C)CN([C@@H](C)CO)C(=O)c2cc(NC(=O)c3ccncc3)ccc2O1	4	0	-9	0	-4	·
CN(C)CCCN(C(=O)c1nc2ccccc2s1)c1nc2ccc(F)cc2s1	-5	0	84*	2	1	i
C[C@@H]1CN([C@@H](C)CO)C(=O)c2cc(-c3cccc(F)c3)cnc2O[C@H]1CN(C)Cc1cccnc1	-3	·	5	-3	0	·
O=C1CN(Cc2ccccc2)C[C@@H]2[C@H](c3ccc(Br)cc3)[C@@H](CO)N12	-1	0	-12	0	2	·
SMILES	DENV2 CPE rescue	FGF22 binding	RAD52 inh	ERAP1 inh	AF4-AF9 inh	DNA binder FP
COc1ccc(C(N)=S)c(OC)c1	·	0	74*	2	2	i
CCC(=O)N[C@H]1CC[C@H](CCNC(=O)Nc2ccc(F)cc2)O[C@H]1CO	7	0	2	-2	0	·
COCC#Cc1cnc2c(c1)C(=O)N([C@@H](C)CO)C[C@@H](C)[C@@H](CN(C)C(=O)CN1CCOCC1)O2	4	0	-13	-1	-4	·
O=C(Nc1nnc(S(=O)(=O)N2CCOCC2)s1)c1ccc(Cl)cc1	6	0	-4	8	-13	·
Cc1ccc(S(=O)(=O)Nc2ccc3c(c2)CC(=O)N([C@@H](C)CO)C[C@H](C)[C@@H](CN(C)Cc2ccc(Oc4ccccc4)cc2)O3)cc1	-27	0	-22	0	-1	·
Cc1ccc2c(c1)c1c(n2CC(O)CNC(C)(C)C)CCCC1 (stereo not drawn)	0	-1	52*	-6	2	i
CCCCCCn1c(=O)n2n(c1=O)C[C@]1(OC(=O)Nc3cccs3)CN(S(=O)(=O)c3ccc(C)cc3)C[C@]1(O)C2	0	0	-11	-3	-1	·
CCOC(=O)N1CCN(C(=S)Nc2ccc3nc(N4CCN(CC)CC4)cc(C)c3c2)CC1	-3	0	54*	-2	14	i
O=C(c1ccccc1)N1C[C@@H]2[C@H](c3ccccc31)[C@H](CO)N2C(=O)CN1CCOCC1	17	0	-18	-2	0	·
CCN(CC)CCNC(=O)c1nn(-c2ccc(Cl)cc2)c2c1CCc1cc(OC)ccc1-2	7	0	66*	0	23	i
CCN1CCN(C(=S)Nc2ccc3nc(N4CCN(C)CC4)cc(C)c3c2)CC1	-10	0	89*	-3	4	i
CCN(CC)CCCNc1nc2ccccc2c2nc(-c3ccncc3)nn12	-7	0	-80	-4	2	46µM*
CC(C)c1ccc(NC(=O)C(c2ccccc2)N2CC(=O)Nc3ccccc32)cc1 (stereo not drawn)	9	0	62*	·	1	i
CSc1nc(NCCCN(C)C)c2c3c(sc2n1)CN(C)CC3	3	0	77*	9	4	i
NC(=NCc1ccccc1)NC(=O)c1nc(Cl)c(N)nc1N	4	0	50*	0	8	i
CCOc1cccc2sc(N(CCCN(C)C)C(=O)c3ccc(S(=O)(=O)N4CCc5ccccc5C4)cc3)nc12	2	0	55*	1	0	i
NCC[C@H]1CC[C@H](NC(=O)C2CCCCC2)[C@H](CO)O1	7	0	-18	-2	2	·
O=C(Nc1ccn(CCCN2CCN(Cc3cccc4ccccc34)CC2)c(=O)n1)OCc1ccccc1	-4	0	52*	-9	15	i
CCN1CCN(c2cc(C)c3cc(NC(=S)N4CCCC(C)C4)ccc3n2)CC1 (stereo not drawn)	6	0	52*	-4	15	i
O=C(CN1CCCCC1)n1c2ccccc2c2ccccc21	15	0	61*	1	·	i
CCN(CC)CCNC(=O)c1ccc(NC(=O)c2cccc(S(=O)(=O)N3CCc4ccccc43)c2)cc1	-6	0	50*	1	13	i

High-throughput results deposited in PubChem BioAssay by Broad Institute.
